From PubChem BioAssay
Shown are actives, neighbours in structure and some others; about 11% of the full set was active somewhere.
SW480 rerep: inducers of DNA re-replication in SW480 colon cancer cells | Potency, µM (doses to about 46.1 µM), without a hit: top-dose re-replication activation, hits mostly activators | SW480 DNA re-replication, Hoechst DNA content imaging, 48 h | AID 624297 | 340,000 tested, 1.8% active; further: potency means the concentration at half of the fitted maximal effect; % of control where 0% means no effect; nearly all actives have a fitted effect of over 55% in size
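Hoechst fluorescence of nuclei (405 nm excitation, 500-530 nm emission) measured by plate-scanning imager after 48 hr compound exposure at 37 C; re-replication scored as increased number of nuclei with elevated intensity.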
IL1B secr inh: inhibitors of inflammasome signaling (IL-1 beta secretion) | 360,000 tested, 4.7% active | THP-1 LPS/ATP IL-1B secretion, AlphaLISA, 16 h; hits give low values | activity change, % at 57.5 µM; in the data active means activity change below about -50%; inconclusive means mostly about -30% to -49%; further: on the % scale 0 is the no-effect control and ±100 the full control effect
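Secreted IL-1B measured by AlphaLISA bead assay after 16 h compound exposure of THP-1 cells; compounds (final up to 57.5 uM) added 1 h before LPS (250 ng/mL) and ATP (1.25 mM) stimulation; lower signal means less secretion.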
MCF10A rereplic: DNA re-replication induction in MCF 10a cells | 350,000 tested, 2.9% active | AID 624296 | Potency, µM (top dose mostly 46.1 µM), for inactives: top-dose activity, positive = re-replication, usual class: activators | MCF 10A DNA re-replication, Hoechst nuclear intensity, 48 h; further: potency means the concentration at half of the fitted maximal effect; % of control where 0% means no effect; nearly all actives have a fitted effect of over 50% in size
RORg inh: ROR gamma (mouse) transcription inhibition. Potency, µM (top dose mostly 53.6 µM), for inactives: at the highest dose activity change, negative = inhibition, hits mostly inhibitors. AID 2551. 310,000 tested, 5.4% active. Drosophila S2 Gal4-RORgamma UAS-luciferase reporter, 20 h. P51450; further: potency means the concentration at half of the fitted maximal effect; on the % scale 0 is the no-effect control and ±100 the full control effect; nearly all actives have a fitted effect of over 60% in size
Target sequence (P51450 whole entry, looked up, the tested form may be a part): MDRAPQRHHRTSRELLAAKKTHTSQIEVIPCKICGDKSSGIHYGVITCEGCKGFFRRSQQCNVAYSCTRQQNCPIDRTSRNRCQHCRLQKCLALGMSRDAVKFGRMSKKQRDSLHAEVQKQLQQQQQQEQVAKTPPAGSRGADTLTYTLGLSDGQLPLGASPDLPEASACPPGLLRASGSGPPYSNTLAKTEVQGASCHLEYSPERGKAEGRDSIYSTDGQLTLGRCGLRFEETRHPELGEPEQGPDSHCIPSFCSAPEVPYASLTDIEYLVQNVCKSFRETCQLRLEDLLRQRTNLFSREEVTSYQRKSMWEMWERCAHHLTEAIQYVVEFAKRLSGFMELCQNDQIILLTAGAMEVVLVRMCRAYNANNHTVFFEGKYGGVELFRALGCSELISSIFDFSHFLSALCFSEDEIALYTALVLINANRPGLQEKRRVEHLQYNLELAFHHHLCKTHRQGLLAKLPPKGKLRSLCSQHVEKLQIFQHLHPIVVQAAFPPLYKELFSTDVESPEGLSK
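Luminescence from a UAS-regulated Photinus luciferase reporter in stably transfected Drosophila Schneider cells is measured; decreased signal marks ROR gamma inhibition. Fusion expression is induced by 700 uM copper sulfate for 20 hr.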
Gal4-VP16 FLuc: inhibits Gal4-VP16 luciferase reporter, ROR gamma counter-screen; Potency, µM (doses to about 53.6 µM), for the others: top-dose activity, negative = inhibition, usual class: inhibitors; 310,000 tested, 3.5% active; Drosophila S2 Gal4-VP16 UAS-luciferase, luminescence, 20 h;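 further: Gal4-VP16 expression switched on by copper sulfate through the metallothionein promoter; potency means the concentration at half of the fitted maximal effect; on the % scale 0 is the no-effect control and ±100 the full control effect; nearly all actives have a fitted effect of over 50% in size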
* marks the source's active call; other numbers are inactive results; [ ] = remark or other dose. Unless noted, the call rests on the fitted dose curve; in most records, active means well fitted curve in the direction sought with a large enough effect; inconclusive means small, poorly fitted or top-dose-only effect, or another doubt; inactive means no such curve, though single readings can be large; an effect the other way counts as inactive or inconclusive.

For CC(Sc1ncnc2sc(-c3ccccc3)cc12)C(N)=O (stereo not given) the results were SW480 rerep inconclusive, IL1B secr inh -13, MCF10A rereplic 1%, RORg inh 13µM* and Gal4-VP16 FLuc -25%.
For Oc1c(C(c2ccccn2)N2CCCCC2)cc(Cl)c2cccnc12 (stereo not given) the results were SW480 rerep inconclusive, IL1B secr inh 79, MCF10A rereplic 21µM*, RORg inh 2.8µM* and Gal4-VP16 FLuc inconclusive.
O=C(N/N=C/c1cccs1)c1cc(-c2ccncc2)nc2ccccc12 was read as SW480 rerep inconclusive, IL1B secr inh 19, MCF10A rereplic inconclusive, RORg inh 5µM* and Gal4-VP16 FLuc 7.1µM*.
For CC1=NN(C(N)=S)C(=O)C1N=Nc1ccc(S(N)(=O)=O)cc1 (stereo not given) the results were SW480 rerep 0%, IL1B secr inh 0, MCF10A rereplic -1%, RORg inh -10%[1.91 µM] and Gal4-VP16 FLuc inconclusive.
Screening COC(=O)c1ccccc1NC(=S)N1CCN(c2ccccc2)CC1 returned SW480 rerep -6%, IL1B secr inh 12, MCF10A rereplic -7%, RORg inh -23% and Gal4-VP16 FLuc 0%.
Screening CCc1nc(NC(C)(C)C)c2cnn(-c3ccccc3)c2n1 returned SW480 rerep inconclusive, IL1B secr inh 2, MCF10A rereplic 23µM*, RORg inh -16% and Gal4-VP16 FLuc -3%.
`CCOc1ccc(CCN2C(=S)N([C@@H](CC(C)C)CN3CCCC3CN3C(=S)NC[C@@H]3Cc3ccc(O)cc3)C[C@@H]2Cc2ccc(O)cc2)cc1` (stereo not given in full) gave SW480 rerep -3%, IL1B secr inh -71* and MCF10A rereplic inconclusive.
O=C(CNC(=O)c1ccccc1Br)N/N=C/c1ccco1 was read as SW480 rerep -8%, IL1B secr inh -11, MCF10A rereplic 3%, RORg inh -4% and Gal4-VP16 FLuc 8%.
`CN(C)CCCN1c2ccccc2CCc2ccc(Cl)cc21` gave SW480 rerep inconclusive, IL1B secr inh inconclusive, MCF10A rereplic inconclusive, RORg inh inconclusive and Gal4-VP16 FLuc -4%.
COc1ccc(NC2=C(c3ccc(OC)cc3)C(=O)c3ccccc32)cc1 was read as SW480 rerep -13%, IL1B secr inh 0, MCF10A rereplic -5%, RORg inh -34% and Gal4-VP16 FLuc inconclusive.
Screening S=C(NCc1cccc(Cl)c1)NCc1ccco1 returned SW480 rerep inconclusive, IL1B secr inh inconclusive, MCF10A rereplic inconclusive, RORg inh -107% and Gal4-VP16 FLuc inconclusive.
Cc1c(Cl)cccc1NC(=O)N1CCCN(c2nc(-c3ccccc3)ns2)CC1 was read as SW480 rerep 11%, IL1B secr inh -61*, MCF10A rereplic 20%, RORg inh 11% and Gal4-VP16 FLuc 4%.
`CC(=O)Oc1ccc(C(=C2CCCCC2)c2ccc(OC(C)=O)cc2)cc1` gave SW480 rerep 1%, MCF10A rereplic 1%, RORg inh 12% and Gal4-VP16 FLuc 3%.
`CCCn1c(Nc2nc3ccccc3n2C)nc2ccccc21` gave SW480 rerep inconclusive, IL1B secr inh -99*, MCF10A rereplic inconclusive, RORg inh -38% and Gal4-VP16 FLuc -11%.
`N#Cc1c(NC(=O)CSc2nc(N)cc(=O)[nH]2)sc2c1CCCCCC2` gave SW480 rerep -4%, IL1B secr inh 8, MCF10A rereplic 26%, RORg inh -4% and Gal4-VP16 FLuc inconclusive.
Screening CC(=O)Nc1ccc(NS(=O)(=O)c2ccc(-c3cnc(C4CC4)o3)cc2)cc1 returned SW480 rerep 4%, IL1B secr inh 3, MCF10A rereplic 6%, RORg inh 21% and Gal4-VP16 FLuc -11%.
CCOc1ccc(S(=O)(=O)NCCC(=O)N2CCN(c3ccc(OC)cc3)CC2)cc1 was read as SW480 rerep -3%, IL1B secr inh -4, MCF10A rereplic -10%, RORg inh inconclusive and Gal4-VP16 FLuc -3%.
O=S1(=O)c2ccc(Br)cc2N2CCC[C@H]2CN1Cc1ccccc1 was read as SW480 rerep 5.2µM*, IL1B secr inh 50 and MCF10A rereplic 2.6µM*.
CC(C)C(=O)Nc1cccc(NC(=S)NC(=O)c2ccc(Cl)cc2)c1 was read as SW480 rerep 6%, IL1B secr inh -8, MCF10A rereplic inconclusive, RORg inh 6.3µM* and Gal4-VP16 FLuc inconclusive.
COc1ccc(NC(=O)C2CCC2)cc1S(=O)(=O)Nc1cc(C)ccc1Br was read as SW480 rerep 1%, IL1B secr inh -69* and MCF10A rereplic inconclusive.
For COc1cccc(CS(=O)(=O)c2nnnn2-c2ccccc2)c1 the results were RORg inh 7.1µM* and Gal4-VP16 FLuc -28%.
Screening CCc1ccc(/C=C\C(=O)N2CCc3ccccc3C2)cc1 returned SW480 rerep 5%, IL1B secr inh inconclusive, MCF10A rereplic 6%, RORg inh 10µM* and Gal4-VP16 FLuc inconclusive.
For Cc1cc(N)n2ncc(-c3ccc(Cl)cc3)c2n1 the results were SW480 rerep 6%, IL1B secr inh -14, MCF10A rereplic inconclusive, RORg inh 28% and Gal4-VP16 FLuc 20%.
For Cc1ccc(-c2csc3ncn(CC(=O)NCC(c4ccco4)N4CCCC4)c(=O)c23)cc1 (stereo not given) the results were SW480 rerep -16%, IL1B secr inh -17 and MCF10A rereplic -3%.
`CCOc1cc(/C=N/NC(=S)Nc2ccccc2C(F)(F)F)ccc1OCC(=O)N1CCOCC1` gave SW480 rerep -4%, IL1B secr inh -17, MCF10A rereplic 14%, RORg inh 1.4µM* and Gal4-VP16 FLuc 1.4µM*.
Screening COc1ccccc1NC(=O)CSc1n[nH]c(-c2ccco2)n1 returned SW480 rerep 2%, IL1B secr inh 9 and MCF10A rereplic -15%.
`COc1cccc(C2=N/C(=C\N(C)C)C(=O)O2)c1` gave SW480 rerep -2%, IL1B secr inh -61*, MCF10A rereplic 0%, RORg inh 6% and Gal4-VP16 FLuc -11%.
For C=CCC(C)(Nc1ccccc1)C(=O)OCC (stereo not given) the results were RORg inh -3% and Gal4-VP16 FLuc 5%.
Screening Cc1ccc(C(=O)Nc2nnc(-c3ccco3)o2)cc1 returned SW480 rerep inconclusive, IL1B secr inh -4, MCF10A rereplic 27%, RORg inh inconclusive and Gal4-VP16 FLuc inconclusive.
`Nc1ccc2c(c1)C(=O)c1ccccc1-2` gave SW480 rerep inconclusive, IL1B secr inh -9 and MCF10A rereplic 1%.
Screening O=C(O)C1=CCC=CC1C(=O)O (stereo not given) returned IL1B secr inh -17.
